Bioassay records (PubChem BioAssay)
Cruzain Triton – inhibitors of Trypanosoma cruzi cruzain with detergent; P25779; Potency, µM, for the others: max response, negative = inhibition, usual class: inhibitors; AID 1478; purified cruzain, Z-FR-AMC fluorescence, 0.01% Triton; actives 0.43% (n = 200,000);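 note: plate controls were neutral wells for no effect and buffer without enzyme for full effect; nearly all actives have a fitted effect of over 40% in size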
Target sequence (P25779 123-467 limits assumed): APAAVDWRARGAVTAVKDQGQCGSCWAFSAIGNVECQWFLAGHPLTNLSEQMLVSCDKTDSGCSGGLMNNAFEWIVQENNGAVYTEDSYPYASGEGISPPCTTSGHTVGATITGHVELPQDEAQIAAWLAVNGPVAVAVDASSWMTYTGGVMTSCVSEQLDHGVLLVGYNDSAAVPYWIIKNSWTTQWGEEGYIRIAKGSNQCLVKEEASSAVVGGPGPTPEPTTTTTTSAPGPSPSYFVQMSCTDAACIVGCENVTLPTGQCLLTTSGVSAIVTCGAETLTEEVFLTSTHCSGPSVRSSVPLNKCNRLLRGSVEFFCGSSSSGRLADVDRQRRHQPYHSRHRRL
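Compounds were screened in titration against cruzain (1.5 nM) with 0.01% Triton X-100 to counter colloidal aggregation. Activity was the AMC fluorescence increase over 60 s after adding 2 uM Z-FR-AMC at pH 5.5.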
Cruzain inh noDet – inhibitors of Trypanosoma cruzi cruzain without detergent. P25779. purified cruzain, Z-FR-AMC fluorescence, no detergent. Potency, µM, inactives show max response, negative = inhibition, most hits filed as inhibitors. actives 2.3% (n = 200,000). AID 1476;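 note: plate controls were enzyme without inhibitor for no effect and buffer without enzyme for full effect; nearly all actives have a fitted effect of over 40% in size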
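Purified cruzain at 1.5 nM, pre-incubated 15 min with compound at room temperature in 100 mM sodium acetate pH 5.5, 5 mM DTT, 0.00005% Triton X-100. Reaction started with 2 uM Z-FR-AMC; AMC fluorescence increase over 60 s gives rate.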
* hit, by the source's call. This is a sample that favours compounds with a hit; in the whole collection about 2.5% have one here. Calls come from the whole dose curve; as a rule, active = well fitted curve in the direction sought with a large enough effect; inconclusive = small, poorly fitted or top-dose-only effect, or another doubt; inactive = no such curve, though single readings can be large; an effect the other way counts as inactive or inconclusive. Potency is the fitted concentration of half-maximal effect.

What do the screens show for `CCOC(=O)c1c(NC(=O)c2ccccc2OCC)sc2c1CCC(CC)C2` (stereo not given)?
Cruzain Triton: -1%; Cruzain inh noDet: 2%

Results for O=S(=O)(c1ccc(Cl)cc1)N1CCN(c2nc(-c3cccs3)nc3ccccc23)CC1 ?
Cruzain Triton: -7%; Cruzain inh noDet: 10µM*

Results for N=C(N)SCCN1CCCCC1 ?
Cruzain Triton: 4%; Cruzain inh noDet: -2%

Results for Cc1ccc(NC(=O)CC2S/C(=N/N=C/c3c[nH]c4ccccc34)NC2=O)cc1 (stereo not given) ?
Cruzain Triton: -15%; Cruzain inh noDet: 20µM*

What do the screens show for `COC(=O)c1c(NC(=O)CCCOc2cccc(C)c2)sc2c1C(C(=O)OC)CC2` (stereo not given)?
Cruzain Triton: -9%; Cruzain inh noDet: 25%

Results for Cc1ccccc1OCc1nc(-c2ccc(NC(=O)c3ccc4c(c3)OCO4)cc2)no1 ?
Cruzain Triton: 3%; Cruzain inh noDet: 13µM*

How did CC(C)c1ccc(CNc2nc(-c3ccco3)nn2S(=O)(=O)c2ccc3ccccc3c2)cc1 do in these assays?
Cruzain Triton: 0%; Cruzain inh noDet: 10µM*

Results for CC(=O)NC(Cc1c[nH]c2ccccc12)C(=O)NCc1ccc2c(c1)OCO2 (stereo not given) ?
Cruzain Triton: 4%; Cruzain inh noDet: -13%

Results for CC(C)[C@@H](CC(=O)N[C@@H]1CCCC[C@H]1C(=O)N[C@H](CC(=O)N[C@@H](CCC(=O)O)CC(=O)O)Cc1ccccc1)NC(=O)C[C@H](Cc1c[nH]c2ccccc12)NC(=O)[C@@H]1CCCC[C@H]1N ?
Cruzain Triton: 1%; Cruzain inh noDet: inconclusive

How did C/C(CCc1ccc2c(c1)OCO2)=N\N=C(/N)SC1CC(=O)N(c2ccccc2F)C1=O (stereo not given) do in these assays?
Cruzain Triton: -29%; Cruzain inh noDet: 16µM*

What do the screens show for `COc1cc(/C=C2/C(=N)N3C=CSC3=NC2=O)ccc1OCCCOc1ccccc1C`?
Cruzain Triton: -5%; Cruzain inh noDet: -5%

How did CCc1ccc(C(=O)CSc2nc(-c3ccccc3)nc3c2CCCC3)cc1 do in these assays?
Cruzain Triton: -1%; Cruzain inh noDet: -1%

What do the screens show for `COc1ccc(-c2nnc(SCC(=O)Nc3ccc(F)cc3)s2)cc1`?
Cruzain Triton: -2%; Cruzain inh noDet: -13%

Results for O=C(C1=C[C@@H]2[C@H]3C(=O)N(c4ccc(Cl)cc4)C(=O)[C@H]3[C@@H](C(=O)c3ccc(Cl)cc3)N2C=C1)c1ccccc1 ?
Cruzain Triton: -6%; Cruzain inh noDet: 7.9µM*

Results for COc1ccc(/C=N/Nc2nc(-c3cccc(S(=O)(=O)N4CCCC4)c3)cs2)c(OC)c1 ?
Cruzain Triton: -2%; Cruzain inh noDet: 7.9µM*

How did Cc1nn(CCCC(=O)Nc2cccc(F)c2)c(=O)c2c1sc1ccccc12 do in these assays?
Cruzain Triton: -4%; Cruzain inh noDet: 6%

What do the screens show for `CCOc1ccc(NC(=O)CN2C(=O)C3(SCC(=O)N3c3ccc(F)cc3)c3ccccc32)cc1` (stereo not given)?
Cruzain Triton: -8%; Cruzain inh noDet: -3%

Results for COc1ccc(NC(=S)NC2CCCCCC2)c(OC)c1 ?
Cruzain Triton: -2%; Cruzain inh noDet: 14%

How did Cc1cccc(N2C(=O)CS(=O)(=O)C23C(=O)N(Cc2c(F)cccc2Cl)c2ccccc23)c1 (stereo not given) do in these assays?
Cruzain Triton: -4%; Cruzain inh noDet: 3.2µM*

Results for N=c1ccn2c(n1)O[C@H]1[C@@H](OP(=O)(O)O)[C@H](CO)O[C@H]12 ?
Cruzain Triton: 1%; Cruzain inh noDet: 5%

How did Oc1ccccc1/C=N/Nc1ccnc(SCc2ccccc2)n1 do in these assays?
Cruzain Triton: -6%; Cruzain inh noDet: 20µM*

Results for COc1ccc(NC(=O)COC(C)=O)cc1Cl ?
Cruzain Triton: 0%; Cruzain inh noDet: 0%

Results for Cc1cccc(-c2cc(-c3ccccc3)nc(SCC(=O)Nc3ccccc3)c2C#N)c1 ?
Cruzain Triton: 1%; Cruzain inh noDet: 12%

How did CCc1nnc(NC(=O)c2ccc(Cl)c(S(=O)(=O)N3CCc4ccccc43)c2)s1 do in these assays?
Cruzain Triton: -5%; Cruzain inh noDet: 13µM*

Results for CCc1ccc2oc(C(=O)NCc3ccccc3)cc(=O)c2c1 ?
Cruzain Triton: -7%; Cruzain inh noDet: -4%

How did CSc1ccc(CCNC(=O)C(C)n2nc(C)c3sc4ccccc4c3c2=O)cc1 (stereo not given) do in these assays?
Cruzain Triton: -15%; Cruzain inh noDet: -7%

What do the screens show for `c1ccc2c(Nc3nc(N4CCOCC4)c4ccccc4n3)cccc2c1`?
Cruzain Triton: -8%; Cruzain inh noDet: -8%

What do the screens show for `Cc1cc(-c2csc(NC(=O)c3ccccc3C(F)(F)F)n2)c(C)n1Cc1ccccc1`?
Cruzain Triton: 0%; Cruzain inh noDet: 16µM*

What do the screens show for `Cc1ccc(Cn2ccn(Cc3ccccc3C)c(=O)c2=O)cc1`?
Cruzain Triton: -1%; Cruzain inh noDet: 7%

Results for CCCC(=O)Nc1nc(C)c(-c2csc(Nc3ccccc3OC)n2)s1 ?
Cruzain Triton: -2%; Cruzain inh noDet: -23%

How did COc1cccc(/C=N/NC(N)=S)c1OCc1cccc(Cl)c1 do in these assays?
Cruzain Triton: -24%; Cruzain inh noDet: 5µM*

Results for CCOc1ccc(-c2nnc(SCC(=O)Nc3cccc(C#N)c3)o2)cc1 ?
Cruzain Triton: 25µM*; Cruzain inh noDet: 25µM*

How did N=C(N)c1ccccc1 do in these assays?
Cruzain Triton: 4%; Cruzain inh noDet: -11%

Results for CN(C)c1ccc(/C=N\NC(=O)c2cnc3ccccc3c2)cc1 ?
Cruzain Triton: 1%; Cruzain inh noDet: -2%

How did COc1ccc(/C(=C\C(=O)O)c2nccc3cc(OC)c(OC)cc23)cc1OC do in these assays?
Cruzain Triton: -1%; Cruzain inh noDet: -5%

Results for C=Cc1ccccc1Cl ?
Cruzain Triton: 5%; Cruzain inh noDet: 0%

Results for O=c1oc(Nc2cccc(F)c2)nc2ccccc12 ?
Cruzain Triton: -3%; Cruzain inh noDet: -7%

Results for CSc1nc2ccccc2cc1/C=C(\C#N)c1ccc(Cl)c(Cl)c1 ?
Cruzain Triton: 0%; Cruzain inh noDet: 25µM*

What do the screens show for `COc1ccc(NC(=O)c2ccc3c(c2)N(Cc2cccc(Cl)c2)C(=O)c2ccccc2S3=O)cc1Cl` (stereo not given)?
Cruzain Triton: -5%; Cruzain inh noDet: inconclusive

Results for COc1ccc(N2CCN(CC(=O)Nc3nnc(-c4ccccc4)s3)CC2)cc1 ?
Cruzain Triton: 1%; Cruzain inh noDet: 25µM*

Results for O=C(CNC(=O)c1ccco1)NCC(=O)OC(C(=O)c1ccccc1)c1ccc(Cl)cc1 (stereo not given) ?
Cruzain Triton: inconclusive; Cruzain inh noDet: -26%

Results for Cc1ccc(-n2c3nc(=O)n(C)c(=O)c-3cc3c(Cl)cccc32)c(C)c1 ?
Cruzain Triton: -1%; Cruzain inh noDet: -6%

Results for Cc1cc(C(=O)Nc2nc(C)c(C(=O)N(C)C)s2)ccc1[N+](=O)[O-] ?
Cruzain Triton: -4%; Cruzain inh noDet: -5%

Results for COc1ccc(-c2nc3cc(NC(=O)COc4ccccc4C)ccc3o2)cc1 ?
Cruzain Triton: -2%; Cruzain inh noDet: -12%
